The record followed here is PubChem BioAssay (EPA / NIEHS).

The target of test [1] is CCAAT/enhancer-binding protein beta (Homo sapiens) (UniProt P17676). In words: ATG_C_EBP_CIS: Attagene CIS-FACTORIAL HepG2 Assay for human CCAAT/Enhancer Binding Protein (C/EBP) beta (AID 2282927). The settings on record: HepG2 Attagene cis-factorial transcription factor reporter; actives raise or lower the signal. Summed up: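 Following a 24 h incubation with test chemical, transfected HepG2 cells yielded RNA whose reporter transcripts were quantified by RT-PCR and fluorescent capillary electrophoresis, with DMSO serving as baseline for bidirectional fitting.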
Sequence of CCAAT/enhancer-binding protein beta (Homo sapiens) (P17676 whole entry, looked up): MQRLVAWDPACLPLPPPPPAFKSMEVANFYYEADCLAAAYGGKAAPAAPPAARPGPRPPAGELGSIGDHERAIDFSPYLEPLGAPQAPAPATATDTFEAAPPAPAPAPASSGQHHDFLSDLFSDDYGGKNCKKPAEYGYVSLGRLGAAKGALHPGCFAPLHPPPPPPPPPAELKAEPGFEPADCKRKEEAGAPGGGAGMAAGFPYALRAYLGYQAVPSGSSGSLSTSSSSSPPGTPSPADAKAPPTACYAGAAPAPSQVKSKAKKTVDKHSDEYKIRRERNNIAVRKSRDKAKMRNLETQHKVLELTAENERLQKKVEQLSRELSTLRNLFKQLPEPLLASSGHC

Test [2] is described as follows: ATG_CMV_CIS: Attagene CIS-FACTORIAL HepG2 Assay for human CMV (Internal Marker) (AID 2282928).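 Note: endpoint acts as a background internal control marker rather than a target.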 The following applies: HepG2 CMV promoter reporter, transcription factor profiling; actives raise or lower the signal. In a few lines: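 Bidirectional fits against DMSO are applied to reporter mRNA, read by RT-PCR with capillary electrophoresis, from HepG2 cells exposed 24 h. The endpoint serves as an internal CMV background marker within the cis-factorial reporter panel.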

Test [3] in a line: ATG_DR4_LXR_CIS: Attagene CIS-FACTORIAL HepG2 Assay for human Liver X Receptor (LXR), DR4 submotif (AID 2282929). The settings on record: HepG2 Attagene DR4 cis-reporter, mRNA transcription; actives raise or lower the signal. In a few lines: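 Transiently transfected HepG2 liver cells; cis-regulated reporters; 24 h dosing. RT-PCR plus CE read-out of reporter mRNA. DMSO baseline, bidirectional curve fitting.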

Test [4] has as its target Aryl hydrocarbon receptor (Homo sapiens) (UniProt P35869). Kind of test: ATG_Ahr_CIS: Attagene CIS-FACTORIAL HepG2 Assay for human Aryl Hydrocarbon Receptor (Ahr) (AID 2282930). The following applies: HepG2 AhR cis-factorial reporter transcription; actives raise or lower the signal. In a few lines: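 Values derive from bidirectional fitting against DMSO negative control. Underlying signal: cis-element reporter mRNA in transiently transfected HepG2, harvested 24 h post-dose and measured by RT-PCR plus capillary electrophoresis.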

Test [5] can be described thus: ATG_AP_1_CIS: Attagene CIS-FACTORIAL HepG2 Assay for human Activator Protein 1 (AP-1) (AID 2282931). The following applies: HepG2 Attagene cis-factorial AP-1 reporter mRNA; actives raise or lower the signal. In a few lines: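 We transfected HepG2 cells transiently with a set of cis-regulated reporter transcription units, dosed them for 24 h, and quantified reporter mRNA via RT-PCR and capillary electrophoresis, scoring gain or loss of signal relative to DMSO.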

A short description of test [6]: ATG_AP_2_CIS: Attagene CIS-FACTORIAL HepG2 Assay for human Activator Protein 2 (AP-2) (AID 2282932). The following applies: HepG2 AP-2 cis-reporter, Attagene transcription factor profiling; actives raise or lower the signal. In a few lines: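 Assay in transfected HepG2 with promoter-regulated reporters, 24 h incubation after dosing. Signal is reporter mRNA fluorescence (RT-PCR, capillary electrophoresis), analysed for both increases and decreases relative to DMSO controls.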

The nature of test [7]: ATG_BRE_CIS: Attagene CIS-FACTORIAL HepG2 Assay for human Bone Morphogenetic Protein (BMP) Response Element (BRE) (AID 2282933). The following applies: HepG2 BMP response element reporter, Attagene transcription factor profiling; actives raise or lower the signal. In a few lines: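 A HepG2 multiplex reporter system measured inducible reporter mRNA 24 h post-dosing. Detection: RT-PCR, 6-FAM primer extension, HpaI digestion, capillary electrophoresis. Activity fitted bidirectionally relative to DMSO.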

Test [8] has as its target Retinoic acid receptor alpha (Homo sapiens) (UniProt P10276). Kind of test: ATG_DR5_RAR_CIS: Attagene CIS-FACTORIAL HepG2 Assay for human Retinoic Acid Receptor Alpha (RARE), DR5 submotif (AID 2282934).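 For AC50: reporter responds to endogenous RAR alpha beta and gamma in HepG2 not RARA alone.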 The following applies: HepG2 Attagene cis-factorial RARE DR5 reporter, mRNA; actives raise or lower the signal. In a few lines: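 Endpoint fitted in both directions relative to DMSO as negative control. It reflects DR5 cis-element reporter mRNA induction in transiently transfected HepG2 cells, measured 24 h after dosing through RT-PCR and fluorescent capillary electrophoresis.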

Test [9] has as its target Transcription factor E2F1 (Homo sapiens) (UniProt Q01094). Kind of test: ATG_E2F_CIS: Attagene CIS-FACTORIAL HepG2 Assay for human E2F Transcription Factor 1 (AID 2282935). The settings on record: HepG2 Attagene cis-reporter, E2F reporter RNA transcripts; actives raise or lower the signal. In a few lines:
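In this cis-factorial format, endogenous factor activity drives transfected reporters in HepG2; transcripts collected at 24 h are quantified by fluorescence after RT-PCR and capillary separation.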

Each structure is given as a SMILES string. Active and inactive are the calls of the source. Rule for the calls: active = hit-call score of the fitted dose curve at least 0.9, where 1 is the maximum; inactive = score below 0.9.

Sequence of Transcription factor E2F1 (Homo sapiens) (Q01094 whole entry, looked up): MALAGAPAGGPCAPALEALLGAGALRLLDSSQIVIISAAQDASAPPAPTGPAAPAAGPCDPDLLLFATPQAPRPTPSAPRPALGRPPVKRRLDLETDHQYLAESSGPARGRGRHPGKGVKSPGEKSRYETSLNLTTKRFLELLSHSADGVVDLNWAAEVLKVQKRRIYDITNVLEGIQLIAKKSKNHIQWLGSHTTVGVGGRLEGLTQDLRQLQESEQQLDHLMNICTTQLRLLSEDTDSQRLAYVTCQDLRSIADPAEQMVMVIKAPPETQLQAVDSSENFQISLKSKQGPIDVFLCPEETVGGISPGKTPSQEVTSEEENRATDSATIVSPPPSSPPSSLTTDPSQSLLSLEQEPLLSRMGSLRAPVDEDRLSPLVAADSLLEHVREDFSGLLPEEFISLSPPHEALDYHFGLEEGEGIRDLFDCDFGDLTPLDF
Sequence of Retinoic acid receptor alpha (Homo sapiens) (P10276 whole entry, looked up): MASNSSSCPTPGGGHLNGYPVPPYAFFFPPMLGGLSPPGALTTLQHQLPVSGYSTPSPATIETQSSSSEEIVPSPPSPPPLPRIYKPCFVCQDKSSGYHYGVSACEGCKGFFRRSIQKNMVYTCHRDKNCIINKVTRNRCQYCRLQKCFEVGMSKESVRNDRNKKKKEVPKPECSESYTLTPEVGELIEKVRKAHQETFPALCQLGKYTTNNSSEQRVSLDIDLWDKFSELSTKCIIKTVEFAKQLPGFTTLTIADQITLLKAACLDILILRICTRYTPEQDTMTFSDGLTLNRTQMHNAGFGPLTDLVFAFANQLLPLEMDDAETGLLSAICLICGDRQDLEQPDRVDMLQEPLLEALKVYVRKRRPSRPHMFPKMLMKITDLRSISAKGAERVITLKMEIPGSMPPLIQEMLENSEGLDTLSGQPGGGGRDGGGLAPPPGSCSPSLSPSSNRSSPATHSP
Sequence of Aryl hydrocarbon receptor (Homo sapiens) (P35869 whole entry, looked up): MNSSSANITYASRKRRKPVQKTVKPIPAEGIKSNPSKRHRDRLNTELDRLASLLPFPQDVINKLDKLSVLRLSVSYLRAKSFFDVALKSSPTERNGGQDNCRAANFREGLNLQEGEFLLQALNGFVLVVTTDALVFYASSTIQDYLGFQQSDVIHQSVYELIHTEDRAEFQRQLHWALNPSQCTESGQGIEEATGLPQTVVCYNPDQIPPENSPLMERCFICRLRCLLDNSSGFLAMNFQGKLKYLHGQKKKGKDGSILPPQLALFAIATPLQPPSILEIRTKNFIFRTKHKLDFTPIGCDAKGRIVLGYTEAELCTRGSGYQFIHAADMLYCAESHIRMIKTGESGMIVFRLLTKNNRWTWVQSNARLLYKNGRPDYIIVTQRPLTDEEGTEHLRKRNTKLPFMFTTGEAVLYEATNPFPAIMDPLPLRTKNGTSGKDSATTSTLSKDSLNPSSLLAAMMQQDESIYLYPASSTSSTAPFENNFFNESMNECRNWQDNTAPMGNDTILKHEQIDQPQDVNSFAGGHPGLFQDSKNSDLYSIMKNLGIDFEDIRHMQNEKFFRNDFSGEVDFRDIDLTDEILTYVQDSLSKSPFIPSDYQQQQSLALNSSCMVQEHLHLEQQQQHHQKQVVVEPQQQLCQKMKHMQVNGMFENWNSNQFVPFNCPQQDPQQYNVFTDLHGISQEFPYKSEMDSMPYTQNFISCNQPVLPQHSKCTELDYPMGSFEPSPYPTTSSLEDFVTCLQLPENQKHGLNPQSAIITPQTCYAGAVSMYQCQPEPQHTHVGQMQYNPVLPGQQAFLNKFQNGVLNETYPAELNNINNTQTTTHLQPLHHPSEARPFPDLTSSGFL

For the molecule `O=c1[nH]c(=O)c2[nH]c(=O)[nH]c2[nH]1`, the outcome in test [1], in test [2], in test [3], in [4], in [5] and in [6] was inactive. Besides, the result in [7], in test [8] and in [9] was inactive.
`CC1(C)O[C@@H]2C[C@H]3[C@@H]4C[C@H](F)C5=CC(=O)CC[C@]5(C)[C@H]4[C@@H](O)C[C@]3(C)[C@]2(C(=O)CO)O1`: the result in test [1], in test [2], in test [3], in test [4], in [5] and in test [6] was inactive. The molecule was classed as inactive in [7], in test [8] and in [9].
On to `O=C(C=Cc1ccccc1)OCc1ccccc1`, for which the result in [1], in test [2], in test [3], in test [4], in test [5] and in test [6] was inactive. The outcome in test [7], in [8] and in [9] was inactive.
As for `CC1=NC(C)OC1C` (configuration not stated), the result in test [1], in [3], in test [6], in test [7], in test [8] and in test [9] was inactive. Moreover, the AC50 in test [2] was 153 µM (active); in test [5] it was 100 µM (active).
With `COc1ccc(-c2coc3cc(O)ccc3c2=O)cc1`, the result in test [1], in [2], in test [3], in [7], in [8] and in test [9] was inactive. Moreover, the AC50 in test [4] was 20 µM (active).
For the molecule `c1ccc(-c2ccccn2)nc1`, the result in [1], in test [2], in test [4], in test [5], in [6] and in [7] was inactive. The molecule was classed as inactive in test [8] and in [9].
With `CC1=CC[C@H](C(C)C)C=C1`, the outcome in test [1], in test [2], in test [3], in test [4], in test [5] and in test [6] was inactive. The molecule was called inactive in test [7] and in [9].
For the molecule `Cc1ccc2oc(=O)ccc2c1`, the result in test [1], in [2], in test [3], in [4], in test [5] and in test [6] was inactive. For the same molecule, the molecule was called inactive in [7], in [8] and in test [9].
Regarding `CC(C)(Oc1ccc(C2CC2(Cl)Cl)cc1)C(=O)O` (configuration not stated), the call in [2], in test [3], in [4], in test [5], in test [7] and in test [8] was inactive. Further, the molecule was classed as inactive in test [9].
Take `CC(=O)[C@H]1[C@H](C#N)C[C@H]2[C@@H]3CC=C4C[C@@H](O)CC[C@]4(C)[C@H]3CC[C@@]21C`: the result in test [1], in [2], in [3], in test [4], in test [5] and in test [6] was inactive. For the same molecule, the outcome in test [7], in test [8] and in test [9] was inactive.
Take `CCCCCCCCCCCCCOP(=O)(O)O`: the outcome in test [1], in test [2], in test [3], in test [4], in [6] and in [8] was inactive. For the same molecule, the call in test [9] was inactive.
As to `CC(C)COC(=O)C=Cc1ccccc1`, the result in test [1], in [2], in test [3], in test [6], in [7] and in test [8] was inactive. Further, the molecule was classed as inactive in [9]. For the same molecule, the AC50 in test [5] is 139 µM (active).
Regarding `Cc1ccc(N/N=c2\c(=O)cc/c(=N/Nc3ccc(S(=O)(=O)O)cc3)c2=O)c(C)c1`, the result in [2], in test [3], in test [6], in test [7], in test [8] and in [9] was inactive. In addition, the AC50 in [4] is 9.18 µM (active).
On to `COC(=O)c1cc(Cl)ccc1[N+](=O)[O-]`, for which the outcome in [1], in test [2], in [3], in test [4], in test [5] and in [6] was inactive. Further, the call in test [7] and in [8] was inactive.
For `CC1=Nc2ccc3ccccc3c2C1(C)C`, the outcome in [1], in test [3], in test [8] and in test [9] was inactive. For the same molecule, the results for the AC50 in [2] and in [5] were 66.4 µM (active) and 66 µM (active), respectively.
Take `c1ccc(CNCc2ccccc2)cc1`: the result in test [1], in test [2], in test [3], in test [4], in test [6] and in [8] was inactive. Further, the molecule was called inactive in test [9].
Turning to `CCOC(=O)N1CCC(=C2c3ccc(Cl)cc3CCc3cccnc32)CC1`, the values for the AC50 in [2] and in test [3] were 7.56 µM (active) and 9.1 µM (active), respectively. Also, the molecule was classed as inactive in test [4], in [5], in [6], in test [8] and in test [9].
`CC(=O)OC1C2(C)CCC(C2)C1(C)C` (configuration not stated): the outcome in test [1], in test [2], in test [3], in [4], in test [5] and in test [6] was inactive. The outcome in [8] and in test [9] was inactive.
`COC(=O)/C=C/C(C)=C\C=C\C(C)=C\C=C\C=C(C)\C=C\C=C(C)\C=C\C(=O)O`: the outcome in test [1], in test [2], in [3], in test [4], in test [5] and in test [6] was inactive. Moreover, the result in test [7], in [8] and in test [9] was inactive.
`CC(=O)[C@@]1(O)CC[C@H]2[C@@H]3C[C@H](C)C4=CC(=O)C=C[C@]4(C)[C@@]3(F)[C@@H](O)C[C@@]21C`: the outcome in test [1], in test [2], in [3], in [5], in test [6] and in [7] was inactive. Moreover, the molecule was classed as inactive in test [9]. In addition, in test [8], the AC50 is 100 µM (active).
Take `CCCCCCOc1cc(C)c(O)c(C)c1C`: the result in test [1], in test [2], in [3], in [4], in [5] and in [6] was inactive. Moreover, the call in [7], in test [8] and in test [9] was inactive.
